TDP1 block: blocks human tyrosyl-DNA phosphodiesterase 1; recombinant TDP1, AlphaScreen DNA substrate cleavage; 0.28% of 350,000 active; Potency, µM (top dose mostly 130 µM), for inactives: at the highest dose activity change, negative = inhibition, most hits filed as inhibitors; AID 485290; Q9NUW8; further: nearly all actives have a fitted effect of over 40% in size
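Here, a 5' biotin and 3' phosphotyrosine-FITC DNA oligonucleotide reports Tdp1 activity: intact substrate bridges AlphaScreen beads, while cleavage leaves a 3' phosphate and drops signal. All incubations at room temperature.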
PLK1 PBD block: inhibitors of human PLK1 polo-box domain binding | P53350 | Plk1 PBD binding of FITC phosphopeptide, fluorescence polarization | Potency, µM, inactives show max response, negative = inhibition, actives largely listed as inhibitors | 2.8% of 360,000 active | AID 720504; further: series mostly up to about 57 µM; nearly all actives have a fitted effect of over 65% in size
VDR inhibitor: vitamin D3 receptor (human) inhibition | VDR-SRC2-3 peptide fluorescence polarization, 2 h | P11473 | AID 504847 | 0.93% of 400,000 active | Potency, µM, without a hit: max response, negative = inhibition, actives largely listed as inhibitors
Target sequence (P11473 whole entry, looked up): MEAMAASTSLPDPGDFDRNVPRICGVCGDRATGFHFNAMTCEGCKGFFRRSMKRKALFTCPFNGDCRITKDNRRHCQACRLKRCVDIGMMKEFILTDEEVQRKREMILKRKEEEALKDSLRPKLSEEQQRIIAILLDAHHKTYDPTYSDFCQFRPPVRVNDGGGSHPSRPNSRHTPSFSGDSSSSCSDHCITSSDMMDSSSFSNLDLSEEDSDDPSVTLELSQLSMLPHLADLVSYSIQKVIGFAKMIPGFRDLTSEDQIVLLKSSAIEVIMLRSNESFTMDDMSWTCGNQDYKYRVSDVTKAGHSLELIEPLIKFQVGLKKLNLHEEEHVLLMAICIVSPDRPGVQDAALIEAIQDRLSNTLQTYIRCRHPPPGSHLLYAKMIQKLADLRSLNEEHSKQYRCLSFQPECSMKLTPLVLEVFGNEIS
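Reagent solutions, kept cold and dark, are dispensed first; compounds are then pinned in at 23 nl, plates briefly spun, and incubated 2 h at ambient temperature. Inhibition of VDR–SRC2-3 peptide binding is read by fluorescence polarization.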
TDP1 cell noCPT: qHTS for Inhibitors of human tyrosyl-DNA phosphodiesterase 1 (TDP1): qHTS in cells in absence of CPT; DT40 Tdp1-/- hTDP1 cells, no CPT, ATP luminescence, 48 h; Potency, µM (titrated, usually from 46.2 µM), for the others: at the top dose activity change, negative = growth inhibition, usual class: inhibitors; 15% of 420,000 active; further: nearly all actives have a fitted effect of over 55% in size
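Growth of hTDP1-complemented DT40 Tdp1-knockout cells is measured by ATP luminescence after at least 48 hr compound exposure at 37 °C, with DMSO substituting for the 20 nM CPT used in the parallel screen.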
GCN5L2 inh: inhibitors of human GCN5L2 histone acetyltransferase; Q92830; GCN5L2 HAT assay, ThioGlo1 CoA-SH fluorescence; Potency, µM (titrated, usually from 58.9 µM), inactives show at the highest dose activity change, negative = inhibition, usual class: inhibitors; 0.21% of 390,000 active; AID 504327
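GCN5L2 (20nM final) in 50mM HEPES, 0.1mM EDTA pH 7.5, 0.01% Tween-20 was preincubated 15 min at room temperature with compound, then given ThioGlo1 (50uM), H3(1-25) peptide (75uM) and acetyl-CoA (70uM); CoA-thiol fluorescence (Ex340/Em540) was read at 0 and 20 min.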
TDP1 cell CPT: DT40-hTDP1 cell growth loss with CPT; Potency, µM (series often up to 46.2 µM), for inactives: at the highest dose activity change, negative = growth inhibition, hits mostly inhibitors; chicken DT40 Tdp1-/-;hTDP1 cells + 20 nM CPT, ATP luminescence, 48 h; 12% of 420,000 active; further: nearly all actives have a fitted effect of over 55% in size
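Chicken DT40 Tdp1-/- cells stably complemented with human TDP1 were seeded at 400 cells/well in medium containing 20 nM camptothecin, exposed to pin-transferred compounds, and grown at 37 °C for at least 48 hr. Viability was read as ATP luminescence.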
Numbers without * were called inactive; ? = inconclusive; . = no result shown; [ ] = remark or other dose. A selection: hits, their analogues and other compounds. The true share with any hit is near 18%. The call rests on the fitted dose curve; in most records, active means well fitted curve in the direction sought with a large enough effect; inconclusive means small, poorly fitted or top-dose-only effect, or another doubt; inactive means no such curve, though single readings can be large; an effect the other way counts as inactive or inconclusive. On the % scale 0 is the no-effect control and ±100 the full control effect; potency means the concentration at half of the fitted maximal effect.

SMILES	TDP1 block	PLK1 PBD block	VDR inhibitor	TDP1 cell noCPT	GCN5L2 inh	TDP1 cell CPT
Cc1ccc(S(=O)(=O)N2CCOCC2)cc1NC(=O)COC(=O)C1=COCCO1	-1%	1%	2%	-20%	-9%	2%
Cc1noc(C)c1-c1ccc2ncnc(NCCN3CCOCC3)c2c1	.	.	-18%	?	-9%	?
CCC(=O)Nc1cc(=O)[nH]c2nc(-c3ccc(Cl)cc3)nn12	5%	21µM*	?	18µM*	-2%	?
COc1cc(NC(=O)c2ccc(S(=O)(=O)N(C)C)cc2)cc(OC)c1OC	6%	0%	0%	-13%	0%	-12%
CC(=O)Nc1nonc1-c1nnc(SCc2cccc(Br)c2)n1C	-3%	.	8%	18µM*	0%	16µM*
COc1ccc(C(=O)c2coc3ccc(O)c(CN4CCCC4)c23)cc1	3%	-4%	-18%	?	-4%	?
Clc1ccc(COc2cccc(CNCc3ccncc3)c2)cc1	3%	-2%	-7%	18µM*	2%	?
COC(=O)c1cc(CNC(=O)c2cccc3ccccc23)cc(NC(=O)c2ccccc2OC)c1	.	.	.	?	.	10%[9.04 µM]
O=C(NNC(=S)NC(=O)c1ccc(F)cc1)c1ccncc1	4%	-14%	-2%	23µM*	-5%	18µM*
C=C[C@@]1(C)CC(=O)[C@]2(O)[C@@]3(C)[C@@H](O)CCC(C)(C)[C@@H]3[C@H](O)[C@H](OC(C)=O)[C@@]2(C)O1	9%	-2%	-15%	?	1%	?
CCOc1ccccc1-c1nnc2n1N=C(c1ccc(OC)c(OC)c1)CS2	-11%	.	.	.	.	.
COc1cc(-c2cc(C(=O)N(C)Cc3ccccc3)c3ccccc3n2)cc(OC)c1OC	.	-7%	-11%	15µM*	-6%	15µM*
COC(=O)[C@@]12C[C@@H](CC(=O)NCCCN3CCCC3=O)C(=O)N(Cc3ccc4c(c3)OCO4)C1=CCC(C)(C)C2	.	2%	.	?	.	?
O=C(c1ccccc1Br)N1CCN(c2ccc([N+](=O)[O-])c(N3CCOCC3)c2)CC1	5%	-1%	14%	-16%	-13%	-16%
COc1ccc(S(=O)(=O)Nc2ccc3c(c2)C(=O)N([C@H](C)CO)C[C@H](C)[C@@H](CN(C)C(=O)Nc2ccc(C(F)(F)F)cc2)OCCCC[C@H](C)O3)cc1	.	-1%	.	23µM*	.	?
O=C(NCCCN1CCN(c2ccccc2F)CC1)Nc1ccc(F)cc1	4%	-12%	2%	?	0%	?
O=C(NCC(c1ccco1)N1CCc2ccccc21)c1ccccc1Cl (stereo unspecified)	.	-7%	3%	?	-2%	?
O=C(Cn1nc(-c2ccccc2)nc1-c1ccccc1)OC1CCCCC1	5%	0%	11%	18µM*	-14%	?
O=C(CCC1CCCNC1)c1ccccc1 (stereo unspecified)	-5%	.	.	.	2%	.
CSc1nc2nc3c(cc2c(=O)n1-c1ccccc1C)CCCC3	3%	-3%	21%	7.3µM*	1%	7.3µM*
COc1ccc(-c2cc(C(F)F)n3ncc(C(=O)N4CCc5ccccc54)c3n2)cc1	3%	6.7µM*	?	2.1µM*	0%	3.7µM*
CCC(CC)CN1CCN=C1Nc1ccccc1	-3%	-7%	-20%	0%	-9%	-2%
N#C/C(=N\Nc1ccc(Cl)cc1)C(=O)c1ccsc1	7%	-18%	-14%	23µM*	-4%	16µM*
CCN(CC(=O)NCc1ccc(Cl)cc1)C(=O)c1ccc2cc(OC)ccc2c1	8%	-4%	3%	13µM*	-2%	?
CCc1nc2ccc(C(=O)Nc3cccc(OCC(=O)N(C)C)c3)cn2c1N(C)C(=O)c1ccncc1	.	-3%	.	0%	.	12%
SMILES	TDP1 block	PLK1 PBD block	VDR inhibitor	TDP1 cell noCPT	GCN5L2 inh	TDP1 cell CPT
O=C(/C=C/c1ccc(Cl)cc1)N1CCN(c2c(Cl)cccc2[N+](=O)[O-])CC1	6%	4%	2%	15µM*	-8%	?
CN(C)C(=O)CSc1nnc(-c2ccc(F)cc2)c2ccccc12	0%	-5%	-8%	?	-10%	1%
O=C(Cn1nnc(-c2ccccc2)n1)Nc1cccc(S(=O)(=O)N2CCCC2)c1	-2%	-6%	-12%	21µM*	-2%	18µM*
COc1cccc(NC(=O)c2oc3ccccc3c2NC(=O)c2ccc3c(c2)OCO3)c1	-1%	-6%	-1%	?	?	14µM*
CCC(Cn1nnc2ccccc2c1=O)NC(=O)Nc1cccc(C)c1C (stereo unspecified)	2%	.	2%	10%	-4%	-19%
Cc1ccccc1NC(=O)CN(c1ccc(Cl)cc1Cl)S(=O)(=O)c1ccccc1	5%	.	-3%	?	-8%	18µM*
N#C/C(=C\c1cccnc1)c1nc2ccccc2[nH]1	7%	-2%	-16%	5.8µM*	-20%	?
Cc1cc(C)c2sc(NNC(=O)c3ccc(S(=O)(=O)N4CCc5ccccc5C4)cc3)nc2c1	11%	-11%	4%	2.6µM*	-9%	3.3µM*
CC[C@H](C)C(=O)O[C@H]1CCC=C2C=C[C@H](C)[C@H](CC[C@@H]3C[C@H](O)CC(=O)O3)[C@H]21	11%[56.1 µM]	.	?	13µM*	-13%	19µM*
CC(C)c1cc(N2CCC(=O)NC2=O)cc(C(=O)O)c1O	0%	-7%	4%	-3%	-4%	-9%
O=[N+]([O-])c1ccc(N2CCN(CCOc3nonc3-c3ccccc3)CC2)c(Cl)c1	4%	-1%	8%	?	-2%	29µM*
CCc1cccc(OCC2Cn3c(nc4c3c(=O)[nH]c(=O)n4C)O2)c1 (stereo unspecified)	0%	1%	-13%	?	1%	8.2µM*
O=C(Cc1cccc2ccccc12)N/N=C/c1ccc2cccc(O)c2n1	8%	-6%	0%	15µM*	-1%	?
C=CCNS(=O)(=O)NC(=O)C1=C(N2CCCC2)COC1=O	1%	-2%	12%	2%	1%	7%
COC(=O)c1cc(Br)c(=O)n(CCc2ccccc2)c1	7%	5%	9%	-16%	-3%	?
Cc1ccc(C)c(NC(=O)CN(C)C(=O)c2ccc3[nH]c4c(c3c2)CC(C)CC4)c1 (stereo unspecified)	9%	-3%	-1%	?	-5%	?

Screening data: PubChem, National Center for Advancing Translational Sciences (NCATS)
